Test results from PubChem BioAssay AID902 (National Center for Advancing Translational Sciences (NCATS), 2007).
Where “and” joins values, the source holds several entries; their conditions need not be identical. Identical values can stand only once. The campaign covered roughly 130,000 compounds. About 1,900 (1.5%) were called active. A call without a number means that no potency is given here. Inconclusive results (about 5%) are left out. This excerpt belongs to a sample that is enriched for actives. Unmarked numbers belong to inactive results. Calls come from the whole dose curve; as a rule, active = well fitted cell-killing curve with a large enough effect; inconclusive = small, poorly fitted or top-dose-only effect; inactive = no such curve, though single readings can be large or run the other way.

Assay: qHTS Screen for Compounds that Selectively Target Cancer Cells with p53 Mutations: Cytotoxicity of p53ts Cells at the Nonpermissive Temperature; note: nearly all actives have a fitted effect of over 55% in size
Conditions: H1299-p53A138V viability at 39C, ATP luminescence, 24 h; series mostly up to 46.1 µM
Potency is the fitted concentration of half-maximal effect.

SMILES | Potency | activity change, negative = cell killing
Cc1ccc(Cl)cc1NC(=O)CSc1nc2ccccc2nc1Cc1ccccc1 | inactive | 
O=C(Nc1ncccn1)c1cccs1 | inactive | 
CCN(CCCNC(=O)CSc1cc(=O)n(C)c2cc(Cl)ccc12)c1cccc(C)c1 | inactive | 
Cc1ccc(Nc2c(-c3ccc(C)s3)nc3ccccn23)cc1 | inactive | 
CCOc1ccc(CNC(=O)C2CCCN(S(=O)(=O)N(CC)c3ccc(OCC)cc3)C2)cc1 (stereo unspecified) | inactive | 
Cc1nc2ccccc2n1C(=O)N1CCOCC1 | inactive | 
O=C(NC1CC(=O)N(c2ccccc2)C1)c1ccco1 (stereo unspecified) | inactive | 
COc1ccc(OC)c(CCNC(=O)CCCn2c(=O)c3cccn3c3cccnc32)c1 | inactive | 
CCCS(=O)(=O)c1ncc(Cl)c(C(=O)Nc2scc(-c3ccccc3)c2C(=O)OCC)n1 | 7.94 µM (active) | 
COc1cccc(CNC(=O)CSc2c3c(nc4cc(Cl)ccc24)CCCC3)c1 | inactive | 
Cc1c(C(=O)NCc2ccccc2Br)oc2ccc3c(c12)C(=O)CC(C)(C)O3 | 15.8 µM (active) | 
CCC(=O)N1c2ccc(S(=O)(=O)CCC(=O)N3CCN(c4ccccc4)CC3)cc2CC1C (stereo unspecified) | inactive | 
CCC(=O)N1c2ccccc2CC1C(=O)N1CCN(c2ccccc2)CC1 (stereo unspecified) | inactive | 
CCOc1cccc(NC(=O)CSc2ncc(-c3ccc(Cl)cc3)[nH]2)c1 | 20 µM (active) | 
O=S(=O)(c1ccc(C2CCCCC2)cc1)N1CCN(c2ccc(Cl)c(Cl)c2)CC1 | inactive | 
COc1cccc(C(=O)Nc2ccc3nc4n(c(=O)c3c2)CCCCC4)c1 | inactive | 
CC(C)n1c(-c2cccs2)nc2ccccc21 | inactive | 
CCN(CCCNC(=O)c1ccc(Sc2ccc(C)cc2)c(NC(C)=O)c1)c1cccc(C)c1 | inactive | 
Cc1ccccc1-c1nc(CS(=O)(=O)CC(=O)Nc2cc(Cl)cc(Cl)c2)c(C)o1 | 20 µM (active) | 

SMILES | Potency | activity change, negative = cell killing
CCCCOc1ccc(Cn2c(=O)oc3ccc(C)cc32)cc1OC | inactive | 
Cc1ccc(NC(=O)Cn2c(=O)n(-c3ccccc3)c(=O)c3c4c(sc32)CCCC4)cc1 | 12.6 µM (active) | 
CCCCOc1ccc(CN2C(=O)C(=O)c3cc(Br)cc(C)c32)cc1OC | 7.94 µM (active) | 
Cn1nc(-c2ccccc2)c(-c2ccccc2)c(C(=O)Nc2ccc(S(N)(=O)=O)cc2)c1=O | inactive | 
O=C(Nc1cc(-c2nc3ccccc3o2)ccc1Cl)c1cc([N+](=O)[O-])ccc1N1CCOCC1 | inactive | 
COc1ccccc1CNC(=O)CCCn1c(=O)c2ccccc2n(CC(=O)Nc2ccc(C)cc2Cl)c1=O | inactive | 
Cc1ccc2nc(CC(=O)c3ccc4ccccc4c3)c(=O)[nH]c2c1 |  | 2.32% [at 9.22 µM]
CCc1nn(CC(=O)Nc2cc(C)cc(C)c2)c(=O)c2cc3sccc3n12 | inactive | 
CCOc1ccc(-c2nnc(-c3ccco3)o2)cc1 | 12.6 µM (active) | 
COc1ccccc1N1CCN(Cc2nnnn2CCc2ccccc2)CC1 | inactive | 
CC1(C)N=C(SCc2ccccc2Cl)c2ccccc2N1 | inactive | 
O=C(CN1C(=O)C2C3CCC(C3)C2C1=O)Oc1ccc2ccccc2c1 (stereo unspecified) | inactive | 
COc1ccc2nc(Nc3nc4cc5c(cc4s3)OCCO5)sc2c1 | inactive | 
Cc1nn2c3ccccc3nc2n(C)c1=O | inactive | 
COc1ccc(Nc2cc(C(=O)NCCCN(C)c3ccccc3)c3ccccc3n2)c(OC)c1 | inactive | 
COc1ccc(NC(=O)c2c(C)oc3c2CCCC3)cc1 | inactive | 
O=C(CSc1nccn1Cc1ccc(F)cc1)NCc1ccccc1 | inactive | 
COC(=O)c1ccccc1NS(=O)(=O)c1ccc2c(c1)CCCN2C(C)=O | inactive | 
Cn1c(=O)c2sccc2n2c(CCC(=O)NCc3ccccc3Cl)nnc12 | inactive | 

SMILES | Potency | activity change, negative = cell killing
CCCCCn1c(=O)[nH]c2cc(C(=O)Nc3ccc(F)cc3)ccc2c1=O | inactive | 
COc1ccc(/C=C/NC(=O)Cc2ccc(OC)c(OC)c2)cc1 |  | -6.46% [at 9.22 µM] and 8.2% [at 9.22 µM]
COC(=O)c1nc2ccccc2s1 | inactive | 
COc1ccc(C(CCN(Cc2ccc(OC)c(OC)c2)C(=O)CCl)c2ccccc2)cc1 (stereo unspecified) | 3.98 µM (active) | 
COc1ccc(C(=O)Nc2nonc2-c2ccc(OC)c(OC)c2)cc1Cl | inactive | 
CCOc1ccc(N(Cc2ccccc2)C(=O)c2nc(S(C)(=O)=O)ncc2Cl)cc1 | 3.98 µM (active) | 
c1csc(-c2nc(-c3ccncc3)no2)c1 | inactive | 
CCCCS(=O)(=O)c1oc(-c2cccs2)nc1S(=O)(=O)c1ccccc1 | 3.16 µM (active) | 
O=C(c1cccc(Br)c1)N1CCN(Cc2cc(=O)n3nc(-c4ccccc4)sc3n2)CC1 | inactive | 
O=C(CSc1ncc(-c2ccccc2)[nH]1)Nc1ccc(F)cc1F | inactive | 
Cc1cccc(C2CC(=O)Oc3c2c(=O)n(C)c2ccccc32)c1 (stereo unspecified) | inactive | 
Cc1ccc2nc(-c3ccc(O)cc3)c(Nc3ccc4c(c3)OCO4)n2c1 | inactive | 
CCOC(=O)c1cccc(NC(=O)C(Cc2ccccc2)NS(=O)(=O)c2cccc3nsnc23)c1 (stereo unspecified) | inactive | 
COc1ccc(C2C(C(C)=O)=C(O)C(=O)N2Cc2cccnc2)cc1 (stereo unspecified) | inactive | 
CCS(=O)(=O)N1CCc2cc(C(=O)NCc3ccc(C)cc3)ccc21 | inactive | 
c1ccc(Nc2n[nH]nc2-c2ccccc2)cc1 | inactive | 
CN(C)S(=O)(=O)c1ccc(C(=O)N(Cc2cccnc2)c2nc3c(F)cc(F)cc3s2)cc1 | inactive | 
CC1CCN(S(=O)(=O)c2ccc3c(c2)N(CC(=O)NCCc2ccccc2)C(=O)CO3)CC1 | inactive | 
